Test results as given in PubChem BioAssay AID588689 (Southern Research Specialized Biocontainment Screening …, 2011).
Hit rate of the full screen: of about 340,000 compounds, about 1,000 (0.29%) were called active. No stated cut-off is given here; in the data, inconclusive means inhibition above about 29% without an active follow-up result; inactive means below that. These entries were drawn from the full list. Potency and affinity values are given separately.

Molecular target: Genome polyprotein (Dengue virus type 2 (strain 16681-PDK53)) (UniProt P29991)
Test: flavivirus cap methylation enzyme inhibition – biochemical, confirmation dose response, primary screen (AID 588689)
Conditions: Dengue-2 NS5 methyltransferase capping enzyme assay, at 25 µM, active compounds read high

Genome polyprotein (Dengue virus type 2 (strain 16681-PDK53)), sequence (P29991 whole entry, looked up): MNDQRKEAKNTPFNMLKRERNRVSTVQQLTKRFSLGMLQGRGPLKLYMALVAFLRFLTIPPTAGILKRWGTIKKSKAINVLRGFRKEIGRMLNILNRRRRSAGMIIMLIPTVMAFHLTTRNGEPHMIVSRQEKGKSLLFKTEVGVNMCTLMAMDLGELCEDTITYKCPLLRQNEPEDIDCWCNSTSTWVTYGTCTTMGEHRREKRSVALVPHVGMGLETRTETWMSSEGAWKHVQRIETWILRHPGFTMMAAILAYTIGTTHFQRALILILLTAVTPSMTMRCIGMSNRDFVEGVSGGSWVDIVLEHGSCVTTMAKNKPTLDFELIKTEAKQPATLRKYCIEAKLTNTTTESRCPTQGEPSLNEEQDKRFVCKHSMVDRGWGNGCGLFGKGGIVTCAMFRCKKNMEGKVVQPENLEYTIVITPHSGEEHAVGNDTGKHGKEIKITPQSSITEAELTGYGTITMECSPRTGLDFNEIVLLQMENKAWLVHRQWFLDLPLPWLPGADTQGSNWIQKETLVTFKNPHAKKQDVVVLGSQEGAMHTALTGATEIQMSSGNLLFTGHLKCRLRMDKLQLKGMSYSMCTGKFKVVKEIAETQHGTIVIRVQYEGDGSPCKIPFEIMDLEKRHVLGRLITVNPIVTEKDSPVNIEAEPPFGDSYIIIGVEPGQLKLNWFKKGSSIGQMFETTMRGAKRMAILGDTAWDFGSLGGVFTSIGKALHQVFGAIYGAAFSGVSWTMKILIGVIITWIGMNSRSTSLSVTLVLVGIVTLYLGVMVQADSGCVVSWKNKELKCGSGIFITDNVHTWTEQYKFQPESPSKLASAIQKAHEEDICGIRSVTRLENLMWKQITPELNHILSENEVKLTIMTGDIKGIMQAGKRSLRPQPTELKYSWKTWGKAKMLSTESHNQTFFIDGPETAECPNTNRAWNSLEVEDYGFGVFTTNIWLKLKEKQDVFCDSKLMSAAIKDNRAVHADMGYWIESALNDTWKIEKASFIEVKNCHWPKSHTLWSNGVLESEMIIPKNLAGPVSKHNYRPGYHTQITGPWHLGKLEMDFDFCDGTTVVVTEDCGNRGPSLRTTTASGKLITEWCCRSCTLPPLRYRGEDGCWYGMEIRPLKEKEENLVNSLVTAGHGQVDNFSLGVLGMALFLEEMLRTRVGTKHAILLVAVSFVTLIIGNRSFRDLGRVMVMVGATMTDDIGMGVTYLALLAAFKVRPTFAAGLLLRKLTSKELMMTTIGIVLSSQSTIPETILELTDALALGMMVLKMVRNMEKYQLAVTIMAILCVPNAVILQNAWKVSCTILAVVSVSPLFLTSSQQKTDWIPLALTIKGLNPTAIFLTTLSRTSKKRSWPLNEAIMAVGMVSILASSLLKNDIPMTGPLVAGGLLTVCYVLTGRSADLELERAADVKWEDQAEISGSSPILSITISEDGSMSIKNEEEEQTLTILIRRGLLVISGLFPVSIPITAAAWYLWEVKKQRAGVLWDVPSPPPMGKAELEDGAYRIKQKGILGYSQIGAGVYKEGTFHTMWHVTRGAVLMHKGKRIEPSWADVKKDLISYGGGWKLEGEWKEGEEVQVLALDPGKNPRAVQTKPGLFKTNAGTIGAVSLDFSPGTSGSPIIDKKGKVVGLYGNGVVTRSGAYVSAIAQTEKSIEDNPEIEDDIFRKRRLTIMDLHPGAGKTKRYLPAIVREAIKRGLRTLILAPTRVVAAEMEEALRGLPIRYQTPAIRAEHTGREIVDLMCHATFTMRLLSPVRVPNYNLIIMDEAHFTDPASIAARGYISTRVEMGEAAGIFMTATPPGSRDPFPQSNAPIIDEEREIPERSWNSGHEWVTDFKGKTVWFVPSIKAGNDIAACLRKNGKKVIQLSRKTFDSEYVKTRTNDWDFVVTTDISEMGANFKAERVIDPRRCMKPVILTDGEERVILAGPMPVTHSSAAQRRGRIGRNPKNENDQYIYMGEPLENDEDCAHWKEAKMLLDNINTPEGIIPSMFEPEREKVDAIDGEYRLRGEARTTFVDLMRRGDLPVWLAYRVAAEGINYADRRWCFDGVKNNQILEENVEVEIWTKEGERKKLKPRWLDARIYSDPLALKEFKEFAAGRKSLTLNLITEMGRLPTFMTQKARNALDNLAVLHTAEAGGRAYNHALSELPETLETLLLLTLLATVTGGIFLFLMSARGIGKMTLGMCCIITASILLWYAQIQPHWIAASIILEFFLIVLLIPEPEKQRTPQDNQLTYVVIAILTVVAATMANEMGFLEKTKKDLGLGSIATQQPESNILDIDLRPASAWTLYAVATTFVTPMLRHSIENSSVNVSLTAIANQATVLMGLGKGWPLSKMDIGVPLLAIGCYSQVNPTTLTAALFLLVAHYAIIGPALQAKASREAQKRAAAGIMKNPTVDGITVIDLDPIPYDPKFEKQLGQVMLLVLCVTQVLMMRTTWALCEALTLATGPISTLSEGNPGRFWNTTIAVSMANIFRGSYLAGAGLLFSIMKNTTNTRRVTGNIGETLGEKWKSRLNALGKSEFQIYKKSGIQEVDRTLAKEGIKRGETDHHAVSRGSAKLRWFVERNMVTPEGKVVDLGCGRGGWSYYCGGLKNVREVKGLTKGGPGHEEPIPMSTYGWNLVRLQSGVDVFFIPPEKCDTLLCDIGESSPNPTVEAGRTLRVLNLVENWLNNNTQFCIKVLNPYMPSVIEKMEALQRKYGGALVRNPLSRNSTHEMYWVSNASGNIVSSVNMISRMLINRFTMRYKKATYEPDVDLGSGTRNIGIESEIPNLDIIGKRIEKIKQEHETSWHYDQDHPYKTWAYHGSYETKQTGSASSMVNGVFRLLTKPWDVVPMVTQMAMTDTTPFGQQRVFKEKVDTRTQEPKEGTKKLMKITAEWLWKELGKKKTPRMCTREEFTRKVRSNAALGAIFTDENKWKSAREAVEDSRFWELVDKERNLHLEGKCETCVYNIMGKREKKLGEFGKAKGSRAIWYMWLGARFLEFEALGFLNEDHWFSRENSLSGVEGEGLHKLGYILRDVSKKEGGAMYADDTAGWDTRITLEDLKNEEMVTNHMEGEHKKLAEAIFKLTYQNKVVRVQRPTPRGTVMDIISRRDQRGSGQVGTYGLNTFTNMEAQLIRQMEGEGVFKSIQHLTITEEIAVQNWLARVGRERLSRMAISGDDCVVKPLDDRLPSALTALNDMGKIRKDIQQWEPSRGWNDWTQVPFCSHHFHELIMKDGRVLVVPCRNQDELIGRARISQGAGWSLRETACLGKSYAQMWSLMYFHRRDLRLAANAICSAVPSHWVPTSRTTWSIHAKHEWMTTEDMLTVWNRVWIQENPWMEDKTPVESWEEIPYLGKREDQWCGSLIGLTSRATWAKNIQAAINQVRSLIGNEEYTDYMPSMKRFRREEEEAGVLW

inhibition, inactive:
COc1ccc2sc(N(CCCN(C)C)C(=O)c3ccc(C(=O)c4ccccc4)cc3)nc2c1 0%
CN(Cc1ccccc1F)C(=O)C1CCCN(C(=O)c2ccc(Cl)cc2)C1 (stereo not given) 3.62%
COc1ccc(NS(=O)(=O)c2ccc3c(c2)N(C(C)=O)CCS3)cc1 -7.87%
CCOc1nc(C)ccc1-c1noc(C)n1 0%
COCc1c(Br)c(C)nc(OCC(=O)O)c1C#N 0.8%
CCCCN(C(=O)CCC(=O)Nc1cc(C)on1)C(C(=O)NC1CCCC1)c1ccc(F)cc1 (stereo not given) -14.2%
N#Cc1cc2c(nc1SCc1cccc(Cl)c1)CCCCC2 4.4%
Cc1ccc(C(=O)OCC(=O)N2CCC(C)CC2)cc1S(=O)(=O)N1CCCCC1 -4.55%
CCCCSC1=N/C(=C/c2ccsc2)C(=O)N1c1ccccc1 -1.97%
Fc1cccc(COc2ccccc2C(=S)N2CCCC2)c1 -5.22%
Cc1[nH]c2ccccc2c1C(C[N+](=O)[O-])c1cccc(O)c1 (stereo not given) -3.77%
CCS(=O)(=O)Nc1c(C(=O)O)[nH]c2ccccc12 -0.33%
C#CCOCCOCCOCCNc1nc(N2CCN(C(=O)[C@H](CO)n3cc([C@@H](N)C(C)C)nn3)CC2)nc(N2CCN(C(=O)[C@H](CCCCN)n3cc([C@@H](N)[C@H](C)CC)nn3)CC2)n1 0%
Cc1ccc(/C=N/NC(=O)c2ccncc2)cc1 -7.15%
Cc1ccsc1/C=N/NC(=O)c1ccncc1 -0.74%
Cn1c(=O)c(/C(N)=N/OC(=O)c2ccccc2)cn(-c2ccccc2)c1=O 0%
Cc1nc2nc(C)c(NS(=O)(=O)c3ccc(C4CCCCC4)cc3)c(=O)n2[nH]1 -5.01%
CCc1nc2nc(C)c(NS(=O)(=O)c3ccc(C4CCCCC4)cc3)c(=O)n2[nH]1 7.51%
Cc1cc(Br)ccc1NC(=O)c1ccc(-n2cncn2)c([N+](=O)[O-])c1 5.79%
O=C(CCCCCNc1nc(=S)[nH]c2ccccc12)NCCC1=CCCCC1 -4.45%
CCCCn1c(N)c(N(CC(C)C)C(=O)C2CCCO2)c(=O)[nH]c1=O (stereo not given) -0.74%
COc1cc2c(cc1OC)C1c3ccc(OC)c(OC)c3OCC1(O)C2 (stereo not given) 3.23%
CCOc1ccc(NC(=O)CN(C)C(=O)c2ccncc2)cc1OCC 4.54%
O=C(CCOc1ccccc1)N1CCCC(Nc2ccccc2)C1 (stereo not given) -3.45%
COc1cccc(CNC(=O)[C@H](C)NC(=O)C2CCN(S(=O)(=O)c3ccccc3)CC2)c1 -6.35%
